Assay results: PubChem BioAssay (NCI)
Compounds without any hit were thinned out: in the full panel of roughly 83,000, 20% have a hit.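 Percent growth is the endpoint: 0 to 100 indicates growth inhibition (40 means 60% inhibition), 0 means no net growth, and negative values indicate cell death.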 Unmarked numbers belong to inactive results. Active and inactive are the calls of the source.

Each compound was assayed on MOLT-4 leukemia (assay: NCI-60 one-dose screen, 48 h (100 = growth as untreated, 0 = no growth, -100 = all killed)). Conditions: 10 µM unless noted.
Procedure: Growth inhibition of the MOLT-4 human tumor cell line is measured as a screen for anti-cancer activity. Cells are grown in 96 well plates and exposed to the test compound for 48 hours. Compounds are tested at a single concentration, which is 10^-5 M for most compounds. The reported endpoint is percent growth (GI% or GIPRCNT), where numbers from 0 - 100% represent growth inhibition, and numbers from -100% - 0 represent cell death. For example, a value of 40 represents 60% growth inhibition. A value of 0 means no net growth occurred over the course of the experiment. A value of -40 indicates 40% of cells at the beginning of the experiment died by the end of the experiment. A value of -100 means all cells are dead at the end of the experiment.
NCI-60 Human Tumor Cell Lines Screen was performed using the standard one-dose NCI protocol, which is described in more detail at https://dtp.cancer.gov/discovery_development/nci-60/default.htm.
Compounds with GIPRCNT values below 10 were considered active. Activity score was based on GIPRCNT using the following formula: […]
Score is 0 for GIPRCNT values of 100 or above, 50 for GIPRCNT values of 0, and 100 for GIPRCNT values of -100.

Question: With `COc1cc(-c2ccc(NC(=O)CC(C)=O)c(OC)c2)ccc1NC(=O)CC(C)=O` as the compound, how does the growth read?
Answer: Its growth is 89.5%.

Question: For `CCCC1OC(c2ccco2)OCC1CC` (stereo not given), which growth is on record?
Answer: The growth was 89.3%.

Question: How did the growth turn out when `CC(CCC#N)(CCC#N)C(=O)c1ccccc1` was run?
Answer: The growth was 97.8%.

Question: How did the growth turn out when `CC1CN(CCO)CC(C)O1` (stereo not given) was run?
Answer: The growth was 105%.

Question: With `CN(C(=S)S(=O)(=O)C12CC3CC(CC(C3)C1)C2)c1ccccc1` as the compound, how does the growth read?
Answer: The growth was 11.9%.

Question: How did the growth turn out when `Cc1ccc(N)c(S(=O)(=O)O)c1` was run?
Answer: Its growth is 83.6%.

Question: For `NNC(=O)c1ccccc1N`, which growth is on record?
Answer: The growth was 112%.

Question: `COc1ccc(C2CCCCC2=O)cc1` (stereo not given) was tested. Which growth did it give?
Answer: Its growth is 97.9%.

Question: With `Oc1cccnc1CN1CCCC1` as the compound, how does the growth read?
Answer: The growth was 94.2%.

Question: For `Cn1c(=O)[nH]c2ccccc2c1=O`, which growth is on record?
Answer: The growth was 122%.

Question: How did the growth turn out when `Cc1ccc(S(=O)(=O)CCCl)cc1` was run?
Answer: The growth was 95.5%.

Question: How did the growth turn out when `CN(C)c1ncnc2c1cnn2C` was run?
Answer: Its growth is 117%.

Question: `COC(CCCl)c1ccc(Cl)cc1` (stereo not given) was tested. Which growth did it give?
Answer: Its growth is 95%.

Question: With `O=[N+]([O-])c1c(Cl)ncnc1Cl` as the compound, how does the growth read?
Answer: Its growth is 112%.

Question: With `COc1ccc(C(=O)C(=O)c2ccccc2)cc1` as the compound, how does the growth read?
Answer: The growth was 101%.

Question: With `C[n+]1c(/C=C\C=C\N2CCCCC2)sc2ccccc21` as the compound, how does the growth read?
Answer: The growth was -9.41% (active).

Question: `CC(C)N(C(=O)c1ccccc1)C(C)C` was tested. Which growth did it give?
Answer: Its growth is 111%.

Question: Which growth does the source give for `OC(CBr)CCBr` (stereo not given) here?
Answer: The growth was 104%.

Question: With `C=CCc1cc(OC)c(O)c(OC)c1` as the compound, how does the growth read?
Answer: The growth was 102%.

Question: Which growth does the source give for `Nc1ccc(F)c(Cl)c1F` here?
Answer: Its growth is 108%.

Question: `CCCCc1ccc2nc(NC(=O)OC)[nH]c2c1` was tested. Which growth did it give?
Answer: Its growth is -18.9% (active).

Question: `Cc1cc(C)cc(OCC(=O)O)c1` was tested. Which growth did it give?
Answer: Its growth is 124%.

Question: `COc1ccc(-c2csc(NC(=O)Nc3nc(-c4ccc(OC)cc4)cs3)n2)cc1` was tested. Which growth did it give?
Answer: Its growth is 34.8%.

Question: Which growth does the source give for `c1ccc(Nc2ccccn2)nc1` here?
Answer: The growth was 91.7%.

Question: For `CS(=O)(=O)c1ccc(/C=C\C(=O)O)cc1`, which growth is on record?
Answer: The growth was 111%.

Question: With `O=C1NC(=O)C(c2ccccc2)O1` (stereo not given) as the compound, how does the growth read?
Answer: The growth was 98.3%.

Question: With `COc1ccc(Br)c(C=O)c1` as the compound, how does the growth read?
Answer: The growth was 18.9%.

Question: `Cc1ccc(S(=O)(=O)Oc2ccc3sc4c(CO)ccc(NCCN(C)C)c4c(=O)c3c2)cc1` was tested. Which growth did it give?
Answer: Its growth is -34.6% [100 µM] (active).

Question: With `CC(=O)CSc1ncnc2nc[nH]c12` as the compound, how does the growth read?
Answer: Its growth is 87.4%.

Question: For `C1CCc2onc(-c3noc4c3CCCCC4)c2CC1`, which growth is on record?
Answer: Its growth is 102%.

Question: `Nc1ccc(F)cc1F` was tested. Which growth did it give?
Answer: The growth was 107%.

Question: With `S=C(NCc1ccccc1)N1CCC(CCCC2CCN(C(=S)NCc3ccccc3)CC2)CC1` as the compound, how does the growth read?
Answer: The growth was 88.5%.

Question: `O=C(NC(=S)N1CC=CCC1)c1ccccc1` was tested. Which growth did it give?
Answer: Its growth is 94.2%.

Question: Which growth does the source give for `Cc1ccc(NC(=S)N2CCOCC2)cc1C` here?
Answer: The growth was 100%.

Question: `CC(C)=CCC[C@@H](C)[C@H]1CC[C@@]2(C)C3=C(CC[C@]12C)[C@@]1(C)CC[C@H](O)C(C)(C)[C@@H]1CC3` was tested. Which growth did it give?
Answer: Its growth is 99%.

Question: With `Nc1cc(F)ccc1[N+](=O)[O-]` as the compound, how does the growth read?
Answer: The growth was 109%.

Question: With `CC1(c2ccccc2)CO1` (stereo not given) as the compound, how does the growth read?
Answer: Its growth is 99.6%.

Question: Which growth does the source give for `COc1cc(C(=O)NC(=S)NCc2ccncc2)cc(OC)c1OC` here?
Answer: The growth was 86.1%.

Question: With `C=C1C(=O)C2CCN1CC2` as the compound, how does the growth read?
Answer: The growth was 78.2%.

Question: With `Nc1nnc2cc(F)ccc2n1` as the compound, how does the growth read?
Answer: The growth was 102%.
